# CHT block: inhibitors of human choline transporter CHT. Q9GZV3. CHT-expressing cells, membrane potential dye, choline response; active compounds read low. B-score at 10 µM. 0.86% of 310,000 active. AID 488975;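 active means B-score over 3 SD under the library average, and starting fluorescence ratio not unusually high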;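 further: choline stimulus applied at its EC90 after an EC20 pre-addition; B-score computed on integrated fluorescence ratio after choline addition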
# TMEM16A inh: inhibitors of mouse TMEM16A calcium-activated chloride channel | Q8BHY3 | HEK293 TMEM16A/YFP iodide influx fluorescence, ionomycin | normalized B-score (activity score, 25-100; higher = stronger inhibition) at 10 µM | 1.2% of 310,000 active;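 active means ratio plate-corrected score three or more library SD toward inhibition, starting fluorescence score within five deviations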;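 further: score derived from kinetic fluorescence span divided by baseline fluorescence per well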
# Target sequence (Q8BHY3 whole entry, looked up): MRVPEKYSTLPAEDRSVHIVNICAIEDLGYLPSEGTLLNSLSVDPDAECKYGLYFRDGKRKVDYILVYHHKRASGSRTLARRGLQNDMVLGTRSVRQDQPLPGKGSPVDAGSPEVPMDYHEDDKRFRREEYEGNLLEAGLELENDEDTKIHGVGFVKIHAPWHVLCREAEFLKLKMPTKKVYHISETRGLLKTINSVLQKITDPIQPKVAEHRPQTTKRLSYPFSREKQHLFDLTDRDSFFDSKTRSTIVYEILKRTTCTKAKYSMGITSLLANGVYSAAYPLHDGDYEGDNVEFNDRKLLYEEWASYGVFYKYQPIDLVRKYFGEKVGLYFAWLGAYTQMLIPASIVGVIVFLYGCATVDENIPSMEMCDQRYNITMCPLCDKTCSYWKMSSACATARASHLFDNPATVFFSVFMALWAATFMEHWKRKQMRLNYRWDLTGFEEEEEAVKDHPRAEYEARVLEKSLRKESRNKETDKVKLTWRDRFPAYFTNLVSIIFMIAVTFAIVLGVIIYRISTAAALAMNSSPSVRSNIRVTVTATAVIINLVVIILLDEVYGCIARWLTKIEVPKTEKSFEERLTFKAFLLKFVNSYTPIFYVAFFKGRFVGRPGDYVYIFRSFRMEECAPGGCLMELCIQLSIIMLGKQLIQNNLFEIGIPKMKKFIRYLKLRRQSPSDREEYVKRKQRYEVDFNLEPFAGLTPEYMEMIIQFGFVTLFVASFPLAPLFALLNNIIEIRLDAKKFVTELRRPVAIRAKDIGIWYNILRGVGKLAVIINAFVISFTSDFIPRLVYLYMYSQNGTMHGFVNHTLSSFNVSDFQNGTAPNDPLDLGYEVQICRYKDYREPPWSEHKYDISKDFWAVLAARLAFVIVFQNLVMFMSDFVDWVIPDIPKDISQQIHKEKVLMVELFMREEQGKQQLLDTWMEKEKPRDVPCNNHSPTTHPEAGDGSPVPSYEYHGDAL
# ANO1 activ: activates or potentiates the mouse TMEM16A chloride channel; Q8BHY3; HEK293 TMEM16A/YFP-H148Q/I152L, iodide quench fluorescence; active compounds read low; B-score at 10 µM; 0.3% of 340,000 active;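 active means fluorescence-ratio B-score plate-corrected deviation score at least 3 library SD below zero, with starting fluorescence score within 5 deviations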;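 further: channel opened by trigger with iodide after compound preincubation; score built on the fluorescence ratio of max minus min over baseline; more negative score means more quench and so TMEM16A activation or potentiation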
# CHT PAM: human CHT allosteric activation; Q9GZV3; CHT-expressing cells, membrane potential dye, choline EC20; active compounds read high; LV-AA mutant CHT in HEK293 cells; B-score at 10 µM; 0.49% of 310,000 active;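 active means initial fluorescence not abnormally high and integrated response B-score, plate-corrected, over 3 SD above library mean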
# * marks the source's active call; other numbers are inactive results; i = inactive; · = not tested or not shown. This is a sample that favours compounds with a hit; in the whole collection about 2.4% have one here.
SMILES,CHT block,TMEM16A inh,ANO1 activ,CHT PAM
COc1cccc(/C=C2/Sc3ccc(C(=O)NCCN4CCCCCC4)cc3NC2=O)c1,i,i,i,i
C[C@H](CO)N1C[C@H](C)[C@@H](CN(C)C(=O)Nc2ccccc2)Oc2c(NC(=O)Nc3ccccc3)cccc2C1=O,·,·,i,·
Oc1c(Cl)cc(Cl)cc1Sc1cc(Cl)cc(Cl)c1O,i,100*,·,i
CCOc1ccc(C(=O)Nc2ccc(NC(=O)c3cccs3)cc2)cc1[N+](=O)[O-],i,i,i,i
N#Cc1c(NC(=O)c2ccccc2Cl)n(Cc2ccccc2)c2nc3ccccc3nc12,i,100*,i,i
CCN(CCNC(=O)C1CCN(Cc2nc(-c3ccc(Cl)cc3)oc2C)CC1)c1ccccc1,i,100*,i,i
CCOc1ccc(N2C(=O)CC(NCCc3ccncc3)C2=O)cc1 (stereo not given),i,i,i,i
Cc1ccc(S(=O)(=O)N2CCC(C(=O)N3Cc4ccccc4C3)CC2)cc1,i,i,i,i
Cc1cc(C)nc(-n2nc(C)cc2Nc2ccccc2)n1,-5.2*,i,i,i
Cc1cc(C)c(O)c(CN(C)Cc2cc(Cl)cc(Cl)c2O)c1,·,·,i,·
CC1CCCCC1NC(=O)c1cc2c(=O)n3ccccc3nc2n1C (stereo not given),i,i,i,i
CC(OC(=O)c1ccc(Cl)c(S(=O)(=O)N2CCCC2)c1)C(=O)NC1CCCCC1C (stereo not given),i,i,·,i
CC(NS(=O)(=O)c1ccc(OCC(=O)NCc2cccnc2)cc1)c1ccccc1 (stereo not given),i,i,i,i
CCC(C)Sc1ccc([C@H]2N[C@@](CC(C)C)(C(=O)OC)[C@H]3C(=O)N(CC)C(=O)[C@@H]23)cc1 (stereo not given in full),i,i,-8.4*,i
Nc1ccc2c(c1)Oc1ccccc1C=C2,i,i,-5.3*,i
CCCCOc1ccc(S(=O)(=O)n2c(C)nc3ccccc32)cc1,i,25*,i,i
O=C(Nc1ccn(Cc2ccc(Cl)cc2)n1)c1ccccc1,i,25*,i,i
O=C(O)CN1C(=O)/C(=C\c2ccc(OC(=O)c3ccco3)cc2)SC1=S,i,i,-5.9*,i
COc1ccc(CCN2CC(C(=O)NCc3c(C)n[nH]c3C)CCC2=O)cc1 (stereo not given),i,i,i,i
COc1cccc(-n2c(C)c(C(C)=O)c(C(C)=O)c2C)c1,i,i,-13*,i
C=CCn1c(SCC(=O)OC)nc2sc3c(c2c1=O)CCN(C)C3,i,i,·,6.3*
Cc1cccn2c(CN(C)CC3CCCCO3)c(C(=O)N3CCCCC3)nc12 (stereo not given),i,i,i,i
Cc1cc(C)nc(N2CCC(CNC(=O)CCc3ccccc3)CC2)n1,i,i,-7.7*,i
O=C(CCNS(=O)(=O)c1cccc2nsnc12)NCc1ccc(F)cc1,i,i,i,i
COC(=O)CSc1ccnc2cc(Cl)ccc12,i,i,i,i
SMILES,CHT block,TMEM16A inh,ANO1 activ,CHT PAM
CCCN(CCC)S(=O)(=O)c1ccc2c(c1)CCCN2C(C)=O,i,i,i,i
COc1ccccc1NS(=O)(=O)c1cc(NC(=S)Nc2cc(C)cc(C)c2)ccc1Cl,i,i,-5.6*,i
COc1ccc(Cl)cc1NC(=S)NCCc1ccc(S(N)(=O)=O)cc1,i,i,-6.2*,i
COc1ccccc1N1CCN(C2CCCCC2NS(=O)(=O)c2ccc(Cl)cc2)CC1 (stereo not given),i,i,-33*,i
CCOC(=O)c1ccc(NC(=O)c2cccc(S(=O)(=O)N3CCOCC3)c2)cc1,i,100*,i,i
CS/C(=N\S(=O)(=O)c1cccs1)NC(=O)CSc1nc2ccccc2s1,i,100*,i,i
N#Cc1nc(COc2ccc(Cl)cc2Cl)oc1N1CCN(c2ccccc2)CC1,i,i,i,i
COc1ccc(-n2c(=S)[nH]c3cc(C(=O)NC4CCCCC4)ccc3c2=O)c(OC)c1,i,i,i,i
COc1cc(C(=O)NNC(=O)c2ccc(F)cc2)ccc1OCC(=O)N1CCOCC1,·,·,i,·
Cc1ccc(SC(CC(=O)c2ccc(F)cc2)C(=O)O)cc1 (stereo not given),i,i,i,i
O=c1c2ccccc2nnn1CSc1nc2ccccc2[nH]1,i,i,-7.6*,i
CC(C)Cc1ccc(C(C)C(=O)OCC(=O)c2c[nH]c3ccccc23)cc1 (stereo not given),i,100*,i,i
CCCOc1ccc(-c2c(C(=O)N/N=C/c3ccncc3)nnn2-c2nonc2N)cc1,i,i,-6.8*,i
CCOc1cccc(C(=O)Nc2ccc3oc(-c4cccnc4)nc3c2)c1,i,i,i,i
CCN(Cc1ccccc1)c1c(C(=O)O)cnc2c1cnn2C,i,i,-4.8*,i
COc1cccc(/C=C2\Oc3cc(OCC(=O)N4CCCC4)ccc3C2=O)c1OC,i,i,-38*,i
CCOC(=O)Cc1nn(Cc2nc(-c3ccc(C#N)cc3)cs2)c(=O)c2ccccc12,i,25*,i,i
CC1(C)OC(=O)C(=Cc2ccc(-c3ccc(S(N)(=O)=O)cc3)o2)C(=O)O1,i,i,-6.2*,i
CCOC(=O)N1CCN(CC(O)COc2ccccc2C(C)C)CC1 (stereo not given),i,i,i,i
CCOC(=O)c1cc2c(=O)n3ccccc3nc2n(CCCOC)c1=NC(C)=O,i,i,i,13*
CSc1cccc(CNC(=O)CC2C(=O)NCCN2CC(C)(C)C)c1 (stereo not given),i,i,i,i
Cc1ccc(C)c(Cn2nnc3c(=O)[nH]c(C4CCCN(C(=O)c5ccco5)C4)nc32)c1 (stereo not given),i,i,i,i
O=C(Cn1cnc([N+](=O)[O-])n1)N/N=C/c1ccccc1O,i,i,i,i
